Results: PubChem BioAssay (NCI)
The panel holds about 79,000 compounds, 15% with a hit somewhere; the sample as a whole holds those more often. Values without a mark were called inactive. Calls of active or inactive are those of the source. Cut-off read from the data, not from the text of the source: active = growth inhibition above about 70%; inactive = the rest.

Assays:
[1] = NCI Yeast Anticancer Drug Screen. Data for the rad50 strain (AID 155);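 note: 0% = growth of vehicle-only cultures of the same strain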; conditions: S. cerevisiae rad50 strain growth inhibition; at 50.0 µM; active compounds read high
How it was run: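 A DNA repair-deficient yeast mutant serves as the test organism; compound-induced growth inhibition is calculated against vehicle-treated cells.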

[2] = NCI Yeast Anticancer Drug Screen. Data for the mec2-1 strain (AID 157); conditions: S. cerevisiae mec2-1 strain, at 50.0 µM, active compounds read high
How it was run: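 Yeast mec2-1 mutant treated with compound. Readout: growth inhibition vs vehicle controls.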

[3] = NCI Yeast Anticancer Drug Screen. Data for the sgs1 mgt1 strain (AID 161);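 note: 0% = growth of cultures given vehicle only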; conditions: S. cerevisiae sgs1 mgt1 strain, at 50.0 µM, active compounds read high
How it was run: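 Genetically altered yeast, compound exposure, growth inhibition relative to vehicle.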

[4] = NCI Yeast Anticancer Drug Screen. Data for the cln2 rad14 strain (AID 165);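 note: 0% = growth equal to vehicle treated cultures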; conditions: S. cerevisiae cln2 rad14 strain, at 50.0 µM, active compounds read high
How it was run: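 cln2 rad14 yeast strain; compound exposure; growth inhibition read vs vehicle controls.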

[5] = NCI Yeast Anticancer Drug Screen. Data for the bub3 strain (AID 167); conditions: S. cerevisiae bub3 mutant strain, at 50.0 µM, active compounds read high
How it was run: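 Inhibition values come from growth of compound-treated mutant yeast normalised to vehicle-treated controls.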

[6] = NCI Yeast Anticancer Drug Screen. Data for the mlh1 rad18 strain (AID 175); conditions: S. cerevisiae mlh1 rad18 strain growth inhibition; at 50.0 µM; active compounds read high
How it was run: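 Yeast w/ defined DNA-repair lesions; compound exposure; growth vs vehicle controls → % inhibition.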

CCC(=O)C12CCCC1=NC(=N)N=C2C1=NC(=N)N=C2CCCC21C(=O)CC (configuration not stated)
growth inhibition [1]: -10.3%
growth inhibition [2]: 12.4%
growth inhibition [3]: -14.2%
growth inhibition [4]: 2.75%
growth inhibition [5]: -1.7%
growth inhibition [6]: 5.2%

CCOC(=O)c1cnc(SC)nc1Nc1ccc(Cl)cc1
growth inhibition [1]: -13.8%
growth inhibition [2]: -9.4%
growth inhibition [3]: -6.55%
growth inhibition [4]: -8.65%
growth inhibition [5]: 0.55%
growth inhibition [6]: -31.2%

CC1NNC(=S)NN1
growth inhibition [1]: -19.3%
growth inhibition [2]: 1.35%
growth inhibition [3]: 0.85%
growth inhibition [4]: -9.7%
growth inhibition [5]: 1.4%
growth inhibition [6]: 11.8%

CN(C)c1nc(N(C)C)c2cnn(C)c2n1
growth inhibition [1]: 21.7%
growth inhibition [2]: 3.7%
growth inhibition [3]: 20.9%
growth inhibition [4]: -15.8%
growth inhibition [5]: -2.7%
growth inhibition [6]: -29.8%

CC(=O)OCC1OC2OC(C)(C)OC2C1NC(=O)C(F)(F)F (configuration not stated)
growth inhibition [1]: 16.5%
growth inhibition [2]: -2.5%
growth inhibition [3]: -8.15%
growth inhibition [4]: 10.3%
growth inhibition [5]: -5.6%
growth inhibition [6]: 9.25%

COC(=O)c1cc(C)n(C)c(=O)c1C#N
growth inhibition [1]: 12.6%
growth inhibition [2]: 12.5%
growth inhibition [3]: -0.85%
growth inhibition [4]: 22.1%
growth inhibition [5]: 13.9%
growth inhibition [6]: 2.9%

CC(C)C(Br)C(=O)N1CCOCC1 (configuration not stated)
growth inhibition [1]: -0.4%
growth inhibition [2]: -17.9%
growth inhibition [3]: -5.2%
growth inhibition [4]: -20.6%
growth inhibition [5]: -9.6%
growth inhibition [6]: -5.15%

c1ccc(B2OC(c3ccccc3)=C(c3ccccc3)O2)cc1
growth inhibition [1]: 1.45%
growth inhibition [2]: -0.25%
growth inhibition [3]: 17.9%
growth inhibition [4]: 11.8%
growth inhibition [5]: -0.45%
growth inhibition [6]: 13.3%

CC(C)NNC(N)=O
growth inhibition [1]: -0.2%
growth inhibition [2]: 1.7%
growth inhibition [3]: -0.8%
growth inhibition [4]: -8.1%
growth inhibition [5]: 12.4%
growth inhibition [6]: -5.65%

O=C(/C=C(\Cl)c1ccc2c(c1)OCO2)OC/C=C\c1ccc2c(c1)OCO2
growth inhibition [1]: 30.9%
growth inhibition [2]: 9.55%
growth inhibition [3]: 25.1%
growth inhibition [4]: 20.3%
growth inhibition [5]: -7.4%
growth inhibition [6]: 19.2%

COc1ccc2nc3c(Cl)cccc3c(Cl)c2c1
growth inhibition [1]: 28.4%
growth inhibition [2]: 38.5%
growth inhibition [3]: 3.4%
growth inhibition [4]: 4.6%
growth inhibition [5]: 7.35%
growth inhibition [6]: 81.5% (active)

O=C(c1ccccc1)c1ccccc1C(=O)c1ccccc1
growth inhibition [1]: 77% (active)
growth inhibition [2]: 25.6%
growth inhibition [3]: 54%
growth inhibition [4]: -43%
growth inhibition [5]: 70.4% (active)
growth inhibition [6]: 52%

CCCc1ccccc1NC(=O)NCCCl
growth inhibition [1]: -1.75%
growth inhibition [2]: -2.5%
growth inhibition [3]: -0.5%
growth inhibition [4]: -30.6%
growth inhibition [5]: -12.9%
growth inhibition [6]: 5.6%

COc1ccc(C(C#N)N(C)C)cc1OC (configuration not stated)
growth inhibition [1]: -16.9%
growth inhibition [2]: -13.6%
growth inhibition [3]: 8%
growth inhibition [4]: -15.1%
growth inhibition [5]: 0.75%
growth inhibition [6]: 5.15%

COC1OC2COc3ccccc3OC2C2C1N2C(N)=S (configuration not stated)
growth inhibition [1]: 3.4%
growth inhibition [2]: 22.5%
growth inhibition [3]: 16.7%
growth inhibition [4]: 1.65%
growth inhibition [5]: 19.4%
growth inhibition [6]: 12.9%

CC1CC2(CCC1OCc1ccccc1)OCCO2 (configuration not stated)
growth inhibition [1]: 0.25%
growth inhibition [2]: -6.85%
growth inhibition [3]: -2.3%
growth inhibition [4]: 2.2%
growth inhibition [5]: 13.3%
growth inhibition [6]: -1.7%

C=CCCCCCCCCC1OCC(CC)C(CCC)O1 (configuration not stated)
growth inhibition [1]: 5.65%
growth inhibition [2]: 10.1%
growth inhibition [3]: -2.8%
growth inhibition [4]: 47.5%
growth inhibition [5]: 26.5%
growth inhibition [6]: 39.3%

CCN(CC)C1=CC(=O)C(N(CC)CC)=CC1=O
growth inhibition [1]: 1.25%
growth inhibition [2]: 0.15%
growth inhibition [3]: -7%
growth inhibition [4]: -4.5%
growth inhibition [5]: 13.1%
growth inhibition [6]: 2.35%

Cc1nc(C(=O)O)c(C(=O)O)[nH]1
growth inhibition [1]: -4.4%
growth inhibition [2]: -15.1%
growth inhibition [3]: -10.9%
growth inhibition [4]: -1.7%
growth inhibition [5]: -7.75%
growth inhibition [6]: 1.2%

CN(C)c1cc[n+](-c2c([O-])c3ccccc3n(-c3ccccc3)c2=O)cc1
growth inhibition [1]: 20.1%
growth inhibition [2]: 6.1%
growth inhibition [3]: 14.2%
growth inhibition [4]: 12.7%
growth inhibition [5]: 4.8%
growth inhibition [6]: 21%

CCOC(=O)CCC(C)(C#N)c1ccccc1 (configuration not stated)
growth inhibition [1]: -2.35%
growth inhibition [2]: 0.65%
growth inhibition [3]: 2.5%
growth inhibition [4]: -9.1%
growth inhibition [5]: 5.75%
growth inhibition [6]: -0.05%

CSc1cc(C)c(OC(=O)Nc2cc(C)ccc2C)c(C)c1
growth inhibition [1]: -3.45%
growth inhibition [2]: 0.8%
growth inhibition [3]: 3%
growth inhibition [4]: 1%
growth inhibition [5]: 33.2%
growth inhibition [6]: 9.75%

CC=C(c1ccccc1)c1ccccc1
growth inhibition [1]: -34%
growth inhibition [2]: -25.2%
growth inhibition [3]: -13.7%
growth inhibition [4]: -10%
growth inhibition [5]: -3.3%
growth inhibition [6]: -15.2%

Cc1ccc2c(c1)P(=O)(O)c1cc(C)ccc1O2
growth inhibition [1]: -45.4%
growth inhibition [2]: -13.2%
growth inhibition [3]: 23.6%
growth inhibition [4]: 3.2%
growth inhibition [5]: -9.6%
growth inhibition [6]: -8.55%

CCC1(C)OC(C)CC(C)(C)O1 (configuration not stated)
growth inhibition [1]: 0.65%
growth inhibition [2]: -22.9%
growth inhibition [3]: -25.4%
growth inhibition [4]: -0.25%
growth inhibition [5]: -12.6%
growth inhibition [6]: 0%

O=C(CCSc1ncnc2nc[nH]c12)c1ccccc1
growth inhibition [1]: -24.8%
growth inhibition [2]: 20.4%
growth inhibition [3]: -3.05%
growth inhibition [4]: -36.2%
growth inhibition [5]: 4.3%
growth inhibition [6]: 12.1%

O=C(Nc1ccccc1C(=O)N/N=C/c1ccccc1O)c1ccccc1Cl
growth inhibition [1]: 73.3% (active)
growth inhibition [2]: 91% (active)
growth inhibition [3]: 91.4% (active)
growth inhibition [4]: 84.8% (active)
growth inhibition [5]: 68.3%
growth inhibition [6]: 90.8% (active)

O=C(CC(=O)N1N=C(n2ccc3ccccc32)CC1c1ccccc1)Nc1cccc(Cl)c1 (configuration not stated)
growth inhibition [1]: -35.5%
growth inhibition [2]: -15.3%
growth inhibition [3]: -11.8%
growth inhibition [4]: 12.1%
growth inhibition [5]: -3.5%
growth inhibition [6]: -5.85%

c1ccc2c(c1)nnn2CN1CCOCC1
growth inhibition [1]: -6.3%
growth inhibition [2]: 17.1%
growth inhibition [3]: -26.6%
growth inhibition [4]: -22.9%
growth inhibition [5]: 3.15%
growth inhibition [6]: 5.7%

Cc1nc(-c2ccccc2)ncc1C(O)CN1CCCCC1 (configuration not stated)
growth inhibition [1]: -21.7%
growth inhibition [2]: 25.6%
growth inhibition [3]: 18.1%
growth inhibition [4]: -43.2%
growth inhibition [5]: 20.5%
growth inhibition [6]: 2.25%

c1ccc(C2NC(c3ccccc3)c3c(ccc4ccccc34)O2)cc1 (configuration not stated)
growth inhibition [1]: 20.1%
growth inhibition [2]: -2.1%
growth inhibition [3]: 13.1%
growth inhibition [4]: -19.9%
growth inhibition [5]: -5.15%
growth inhibition [6]: 20.6%

O=C(CC(=O)c1ccccc1)Cc1ccccc1.O=C(CC(=O)c1ccccc1)Cc1ccccc1.[Cu]
growth inhibition [1]: 60%
growth inhibition [2]: 22.6%
growth inhibition [3]: 55.6%
growth inhibition [4]: 12.7%
growth inhibition [5]: 12.2%
growth inhibition [6]: 41.2%

Clc1cccc(-c2sc(-c3ccsc3)cc2Cc2ccsc2)c1
growth inhibition [1]: -21.2%
growth inhibition [2]: -20.1%
growth inhibition [3]: -22.1%
growth inhibition [4]: -28.6%
growth inhibition [5]: -24.1%
growth inhibition [6]: 2.1%

COc1ccc(C=Nc2c(O)ccc3c2CCCC3)cc1OC
growth inhibition [1]: 9.55%
growth inhibition [2]: 4.7%
growth inhibition [3]: -6.1%
growth inhibition [4]: -49.3%
growth inhibition [5]: 1.95%
growth inhibition [6]: 14.9%

CCCC(=O)CC(C)C(=O)C(=O)NC12CC3CC(CC(C3)C1)C2 (configuration not stated)
growth inhibition [1]: 14.6%
growth inhibition [2]: 8.35%
growth inhibition [3]: 13.4%
growth inhibition [4]: 20.2%
growth inhibition [5]: 4.4%
growth inhibition [6]: 30.3%

O=C(N/N=C/c1ccc(Cl)cc1)c1cc(-c2ccccc2)nc2ccccc12
growth inhibition [1]: 5.95%
growth inhibition [2]: 22.3%
growth inhibition [3]: 17.4%
growth inhibition [4]: 21.7%
growth inhibition [5]: 2%
growth inhibition [6]: -5.7%

Cc1c2c(cc3c1[nH]c1ccccc13)C(=O)c1ccccc1C2=O
growth inhibition [1]: 75.5% (active)
growth inhibition [2]: 68.5%
growth inhibition [3]: 75.8% (active)
growth inhibition [4]: 75.3% (active)
growth inhibition [5]: 68.1%
growth inhibition [6]: 83.3% (active)

OC(CCCCCCCCC(O)CN1CCCCC1)CN1CCCCC1 (configuration not stated)
growth inhibition [1]: 3.3%
growth inhibition [2]: 25.6%
growth inhibition [3]: 5.45%
growth inhibition [4]: 11%
growth inhibition [5]: 20.6%
growth inhibition [6]: 15.1%

O=S(O)CCCSSc1ccccc1
growth inhibition [1]: 38.5%
growth inhibition [2]: 22.4%
growth inhibition [3]: 40.1%
growth inhibition [4]: 56.1%
growth inhibition [5]: 40.7%
growth inhibition [6]: 67.2%

S=c1[nH]n(-c2ccccc2)c(=S)s1
growth inhibition [1]: -28.7%
growth inhibition [2]: -41.1%
growth inhibition [3]: -4.95%
growth inhibition [4]: -1.15%
growth inhibition [5]: 15.3%
growth inhibition [6]: -22.6%

Cc1ccc(/C=C(/C#N)C(N)=O)cc1
growth inhibition [1]: 11.2%
growth inhibition [2]: 0.05%
growth inhibition [3]: 21.4%
growth inhibition [4]: 17.6%
growth inhibition [5]: 12.5%
growth inhibition [6]: 29.9%

CCOC(=O)c1cc(C=O)nc2c(Cl)cc(Cl)cc12
growth inhibition [1]: 18.7%
growth inhibition [2]: 6.25%
growth inhibition [3]: 22.4%
growth inhibition [4]: 5.9%
growth inhibition [5]: 3.8%
growth inhibition [6]: 17.6%
